Pf Dd2 growth: qHTS Primary assay for Inhibitors of Plasmodium falciparum Dd2 growth in vitro | P. falciparum Dd2 growth, SYBR Green, 72 h | Potency, µM (highest dose often 28.9 µM), hits mostly inhibitors | actives 4.3% (n = 120,000) | AID 1347417, 2020; active means well fitted inhibition curve with a large enough effect; further: nearly all actives have a fitted effect of over 65% in size
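Infected erythrocytes (Dd2, 0.3% parasitemia, 2.5% hematocrit final) are added to compound in RPMI-1640/Albumax II medium, grown 72 h at 37C in low oxygen, then lysed with saponin/Triton-X containing SYBR Green and read by fluorescence.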
Large screens that a line does not name were inactive. Shown is part of a subset that was picked to be rich in hits.

c1cc2nnc(C3CCC3)n2nc1N1CCOCC1	none
COCCNc1ncnc2c1CN(C1CCNCC1)C(=O)CN2C	none
CN(C(=O)CCS(=O)(=O)c1ccccc1)C1CCc2nn(C)c(=O)n2CC1 (stereo unspecified)	none
COc1ccc2c(c1)-c1nc(NC(=O)c3cc(OC)c(OC)c(OC)c3)sc1CC2	Pf Dd2 growth 5.01µM
CC(C)c1nc2c(c(-c3ccc(O)cc3)n1)CCN(C(=O)c1cccc(Cl)c1)CC2	Pf Dd2 growth 7.94µM
Cc1cc(-c2cnc(Nc3ccc(F)cc3)c3c2CCO3)ccn1	none
Cc1c(C(=O)N2CC[C@@H]3[C@@H](CCC(=O)N3CCN)C2)[nH]c2ccccc12	none
CN1CCCN(C[C@@H]2CN(C(=O)c3cccn3C3CC3)C[C@@H]2CO)CC1	none
Clc1ccc(Nc2ncc(-c3cccnc3)c3c2OCC3)cc1	Pf Dd2 growth 10µM
COc1ccc(OC)c(NC(=O)CSC2=Nc3ccccc3C3=NC(CC(=O)NCc4ccco4)C(=O)N23)c1 (stereo unspecified)	none
Cc1sc2ccn(C)c(=O)c2c1C(=O)NCc1ccccc1Cl	none
Cc1ccc(-n2nc(C)c([C@@H]3C=C[C@@H](NCc4ccc(N(C)C)cc4)C3)c2C)cc1Cl	none
O=C(NCc1ccc(F)cc1)N1CCCC(Cn2cnc3cccnc32)C1 (stereo unspecified)	none
C1CNCC(c2nc(CCOCC3CCOCC3)no2)C1 (stereo unspecified)	none
O=C(c1n[nH]c2c1CCCC2)N1CCCC2(C1)Nc1cccnc1NC2=NC1CCCC1 (stereo unspecified)	none
N#C/C(=C\c1c(Oc2ccc(Br)cc2)nc2ccccn2c1=O)c1nc2ccccc2s1	none
CN(C)C(=O)c1ccc(-c2ncc3c(n2)OCCN(CC2CC2)C3=O)cc1	none
Cc1ccc(S(=O)(=O)c2cn(C)c3cc(N4CCN(c5ccccc5)CC4)c(F)cc3c2=O)cc1	none
CCCC(=O)N1CCc2cc(OC)c(OC)cc2C1COc1ccccc1OC (stereo unspecified)	Pf Dd2 growth 12.6µM
CCC(O)CNc1ccc(-c2nc(COC)no2)cn1 (stereo unspecified)	none
CCOC(=O)c1cccc(NC(=O)c2cc3sccc3n2Cc2ccc(Cl)cc2)c1	Pf Dd2 growth 11µM
O=C(NC1CC1)[C@@H]1C[C@H](Oc2cccnc2)CN1C(=O)c1nccc2ccccc12	none
COc1ccc(NC(=O)c2sc3nc(C)c(C(=O)Nc4ccc(Cl)cc4)c(-c4ccc(Br)cc4)c3c2N)cc1	none
CN1CCCn2nc(C(=O)NC34CC5CC(CC(C5)C3)C4)cc2C1	none
CC(=O)N1Cc2ccccc2OC2(CCN([S+](C)(=O)[O-])CC2)C1	none
COCc1nncn1C1CCN(C(=O)c2cc(C)cc(C)c2)CC1	none
CCOC(=O)c1[nH]c(C)c(CCC(=O)NCc2ccc(OC)cc2)c1C	none
COc1cccc(C(=O)N2CCc3nc(-c4ccc(Cl)cc4)nc(-c4ccccc4)c3C2)c1	none
COc1ccc(NC(=O)CCC2CCCN(C(=O)C3=C(C)OCCO3)C2)cc1Cl (stereo unspecified)	Pf Dd2 growth 3.2µM
COc1ccc(N(CC(=O)NCCc2ccccc2)S(=O)(=O)c2c(C)nn(C)c2C)cc1	none
Cc1cccc(C(=O)NCCC2CCN(C(=O)Nc3ccc(F)cc3)CC2)c1	none
COc1cccc(Cn2c(C)c(CNC3CCCCC3)c(C(=O)O)c2C)c1	none
O=C(NCc1cccs1)c1nc(-c2ccc(F)cc2)c2cnccn12	Pf Dd2 growth 3.98µM
CN(Cc1cc(-c2ccccc2)on1)C(=O)CN1C[C@@H]2CC[C@H](CC1=O)N2	none
N#Cc1cccc(NC(=O)O[C@@H]2CO[C@H]3[C@@H]2OC[C@@H]3Nc2nccc(-c3cccc(C#N)c3)n2)c1	none
Cc1nc2c(c(-c3ccc(O)cc3)n1)CN(Cc1cncs1)CC2	none
Cc1ccc(F)cc1NC(=O)c1cc(-c2ccc[nH]2)n[nH]1	none
Cc1cccc(-c2cn[nH]c2C2CCN(C(=O)c3ccc(C)[nH]c3=O)CC2)c1	none
Cc1cnc(C)c(N2CCN(C(=O)CCCc3c[nH]c4ccccc34)CC2)n1	none
CC(C(=O)NCc1ccccc1F)C1CCOCC1 (stereo unspecified)	none
CCOC(=O)c1c(C)oc2nc(C)nc(N3CCN(c4cccc(C(F)(F)F)c4)CC3)c12	Pf Dd2 growth 10µM
CC(C)CCN(C)Cc1ccc(-c2ccccc2)cc1	Pf Dd2 growth 8.9µM
Fc1ccc(-c2ccc3ncc(Nc4ccnc(N5CCOCC5)c4)n3n2)cc1	Pf Dd2 growth 0.56µM
Cn1cc(CNC(=O)C[C@@H]2C[C@H]3O[C@H](CNC(=O)NC4CCC4)[C@@H](O)[C@H]3O2)cn1	none
CCc1noc(-c2cccn3c(CNC(=O)c4ccc(F)cc4)nnc23)n1	none
Cc1cc(C(=O)N2CCC3(CC2)CC(N2CCN(c4ccccn4)CC2)CCO3)n[nH]1 (stereo unspecified)	none
CN1CCN(Cc2c(O)ccc3cc(-c4ccc(Cl)cc4)c(=O)oc23)CC1	Pf Dd2 growth 5.01µM
COc1ccc(CCN2CC(C(=O)N3CCN(C)CC3)CCC2=O)cc1 (stereo unspecified)	none
COc1cncc(Nc2cnc3ccc(N(C)Cc4ccc(F)cc4)nn23)c1	none
CC(C)=CCn1c(-c2cc(C)oc2C)cn2cc(C(=O)N[C@@H](C)C(N)=O)nc2c1=O	none
COC(=O)c1c(NC(=O)COc2cc(C)c(Cl)c(C)c2)sc2c1CCCC2	none
COc1cccc(NC(=O)[C@@H]2C[C@@H](c3ccc(F)cc3)N(CCOc3ccccc3)C2)c1	none
O=C1CC2CCN(Cc3cccc(Br)n3)CC2CCN1 (stereo unspecified)	none
O=C(CCN1CCCCO1)NC1CCCc2nc(-c3ccccc3)ncc21 (stereo unspecified)	none
Cc1ccc(-c2cccc(C(=O)N3CCCC(O)(CN4CCCC4)C3)c2)o1 (stereo unspecified)	Pf Dd2 growth 11µM
O=C(CCCc1ccccc1)NCC(=O)N1CCN(c2ccccn2)CC1	none
COCCCNC(=O)[C@@H]1Cc2cn(Cc3cc(C)on3)c3cccc(c23)[C@H](CC(C)C)N1	none
COc1ccc(-c2noc(C(=O)O)c2[C@@H](C)NC(=O)Nc2cccnc2)cc1	none
COc1ccc(-c2cc(N3CCCN(C(=O)c4ccc5ncccc5c4)CC3)n[nH]2)cc1	none
Cc1cccc(C(=O)N2CCN(c3cc(C(F)(F)F)ncn3)CC2)c1	none
CN(CC1CCOCC1)S(=O)(=O)c1ccc(Cl)s1	none
Cc1noc(C)c1S(=O)(=O)N1CCC(N2CCOC2=O)CC1	none
COc1ccc(NC(=O)c2sc3nc4c(c(-c5ccc(OC)cc5)c3c2N)C(=O)CC(C)(C)C4)cc1	Pf Dd2 growth 1µM
C[C@@H](NC(=O)c1ccccn1)c1onc(-c2ccc(F)cc2)c1C(=O)O	none
CNC(=O)N1CCC(C2CCN(Cc3ccncc3F)C2)CC1 (stereo unspecified)	none
Cn1c(SCC(=O)Nc2ccc(F)cc2)nc2c([nH]c3ccccc32)c1=O	none
COCC(=O)N[C@H]1CO[C@H]2[C@@H]1OC[C@@H]2Nc1nccc(-c2cccc(F)c2)n1	none
